Source: PubChem BioAssay
A number with no mark means an inactive call.

Experiment: changes in parasitized red cell lysis, either direction – P. falciparum Indochina, OD700, 3 h, PSAC antagonist project, primary screen (AID 1156)
Settings: P. falciparum-infected erythrocytes, osmotic lysis, higher = more signal, called active from +8 up or from −8 down
Compound `C=CCN1C(=O)[C@@]2(Cc3ccccc31)N=C(c1ccc(OCCCO)cc1)O[C@H]2c1ccccc1` has a z-score of 3.29. `[N-]=[N+]=Nc1ccccc1[C@@H]1OC(c2ccc(OCCCO)cc2)=N[C@]1(CCS(=O)(=O)c1ccccc1)C(N)=O` gave a z-score of 1.26. `CN(C)C(=O)[C@@]1(CCS(=O)(=O)c2ccccc2)COC(c2ccc(OCCCO)cc2)=N1` gave a z-score of 1.69. Work on `CCOC(=O)C[C@H]1[C@H](OC(=O)c2cc3ccccc3oc2=O)[C@@H](NC(=O)c2ccccc2)c2cc(OCCCO)ccc2N1C(=O)c1ccc2ccccc2n1` yielded a z-score of 1.17. Work on `C=CCOC(=O)[C@H]1[C@@H]2C(=O)O[C@@H](c3ccccc3)[C@@H](c3ccccc3)N2[C@@H](c2ccc(OCCOC(=O)[C@H]3C[C@H]4C(=O)N[C@@H](CCCCNC(C)=O)C(=O)N4[C@H]3c3cccc(OCCO)c3)cc2)[C@]12C(=O)Nc1ccccc12` yielded a z-score of 3.95. Compound `CC(C)C(CO)N1C(=O)[C@@H]2C3C(=O)OCCC/C=C\[C@H]3OC23C=CCN(CCN2CCOCC2)C(=O)[C@@H]13` (stereo not given in full) has a z-score of 0.148. Work on `O=C(NCCN1CCOCC1)C1N=C(c2ccc(OCCCO)cc2)N(c2ccccc2)O1` (stereo not given) yielded a z-score of -0.625. For `COC(=O)[C@@]1(Cc2ccccc2)[C@H]2c3cc(C(=O)N4CCCC4)n(Cc4ccc(S(C)(=O)=O)cc4)c3C[C@H]2CN1C(=O)c1ccccc1`, the z-score was 0.716. In the case of `O=C1[C@@]23C=C(Br)[C@H](C[C@@H]2CCOC3)[C@@]12CO2`, the z-score is reported as -0.0502. In the case of `O=C(c1ccccc1)N1C(=O)[C@]2(COC(c3ccc(OCCCO)cc3)=N2)Cc2ccccc21`, the z-score is reported as 3.39. Work on `Cc1nc2cc(Br)ccc2c(=O)o1` yielded a z-score of 0.193. `CCCCC(CC)C(O)C1C=CC2C(=O)N(Cc3ccccc3)C(=O)C2N1n1cnnc1` (stereo not given) gave a z-score of 0.604. `CC(C)C(O)C1C=CC2C(=O)NC(=O)C2N1Nc1ccc(Cl)cc1Cl` (stereo not given) gave a z-score of -0.782. `COCCOC(=O)N1C(=O)[C@@]2(c3ccccc31)[C@H](c1ccc(O)cc1)N1[C@H](c3ccccc3)[C@H](c3ccccc3)OC(=O)[C@H]1[C@@H]2C(=O)Nc1nc2ccccc2s1` showed a z-score of 0.109. `CC(C)C(=C=CC[C@@H](O)c1ccc(OCCO)cc1)C[C@@H](O)COCc1ccccc1` gave a z-score of 0.776. With `O=C1C2C=CC(C(O)Cc3ccccc3)N(n3cnnc3)C2C(=O)N1Cc1ccccc1` (stereo not given) the z-score was 1.04. `COCCOC(=O)N1C(=O)[C@@]2(c3cc(C#Cc4ccc(OC)cc4)ccc31)[C@H](c1ccc(O)cc1)N1[C@H](c3ccccc3)[C@H](c3ccccc3)OC(=O)[C@H]1[C@@H]2C(=O)N1CCc2cc(OC)c(OC)cc2C1` showed a z-score of 0.401. Work on `COc1cc2c(cc1O)C(C1CC1)N(Cc1sc3ccccc3c1Cl)CC2` (stereo not given) yielded a z-score of -0.449. Compound `CC(C)C(=C=CC[C@H](O)c1ccc(OCCO)cc1)CCO` has a z-score of 1.11. Compound `CC(=O)NCCCC[C@@H]1NC(=O)[C@@H]2C[C@H](C(=O)NCCCCCNC(=O)CS)[C@H](c3cccc(OCCO)c3)N2C1=O` has a z-score of 0.344. For `NC(=O)NCC#Cc1ccc2c(c1)[C@]1(C(=O)N2)[C@H](c2ccc(O)cc2)N2[C@H](c3ccccc3)[C@H](c3ccccc3)OC(=O)[C@H]2[C@@H]1C(=O)O`, the z-score was 0.259. Compound `COc1cc(Br)cc(C(O)C2C=CC3C(=O)N(C)C(=O)C3N2N2CCCCC2)c1OC` (stereo not given) has a z-score of 0.126. Work on `COc1ccc(CCNC(=O)[C@@H]2c3ccccc3C(=O)N(Cc3ccccc3Cl)[C@H]2c2ccc(CO)cc2)cc1` yielded a z-score of 0.209. In the case of `CCCCN1CC=CC23O[C@@H]4C=CCCOC(=O)C4[C@H]2C(=O)N(CCCCCCO)[C@@H]3C1=O` (stereo not given in full), the z-score is reported as 0.711. In the case of `CCOC(=O)C[C@H]1[C@H](OC(=O)c2ccc(C(=O)c3ccccc3)cc2)[C@@H](NC(=O)c2ccccc2)c2cc(OCCCO)ccc2N1C(=O)c1ccc2ccccc2n1`, the z-score is reported as -0.2. In the case of `C=CCOC(=O)[C@H]1[C@@H]2C(=O)O[C@@H](c3ccccc3)[C@@H](c3ccccc3)N2[C@@H](c2ccc(OCCOC(=O)[C@H]3C[C@H]4C(=O)N[C@@H](CCCC[N+](C)(C)C)C(=O)N4[C@H]3c3ccc(O)cc3)cc2)[C@]12C(=O)Nc1ccc(I)cc12`, the z-score is reported as -3.16. With `CC(CO)N1C(=O)[C@@H]2C3C(=O)OCCC/C=C\[C@H]3OC23C=CCN(C(C)(C)C)C(=O)[C@@H]13` (stereo not given in full) the z-score was 2.51. `CC1CC/C=C\[C@H]2OC34C=CCN(C(C)(C)C)C(=O)[C@H]3N(C(C)CO)C(=O)[C@@H]4C2C(=O)O1` (stereo not given in full) showed a z-score of 0.545. `COc1ccc(C#Cc2ccc3c(c2)[C@]2(C(=O)N3)[C@H](C(=O)Nc3nc4ccccc4s3)[C@H]3C(=O)O[C@H](c4ccccc4)[C@H](c4ccccc4)N3[C@@H]2c2ccc(O)cc2)cc1` gave a z-score of -6.71. `C=CCC(OC(C)=O)[C@@H]1[C@@H](N(Cc2ccc(-c3ccccc3)cc2)C(=O)Cc2ccc(OC)cc2)c2cc(OCCCO)ccc2N1C(=O)Cc1ccc2ccccc2c1` (stereo not given in full) showed a z-score of 0.198. In the case of `CN1C(=O)C2C=CC(C(O)C#Cc3ccccc3)N(N3CCCCC3)C2C1=O` (stereo not given), the z-score is reported as 0.83. `C=CC(=C)[C@H]1Oc2ccccc2S(=O)(=O)N2CCC[C@@H]12` gave a z-score of -0.309. Work on `C=CCC(OC(C)=O)[C@@H]1[C@@H](N(Cc2ccc(-c3cccc(C(F)(F)F)c3)o2)C(=O)c2ccc(C)cc2)c2cc(OCCCO)ccc2N1C(=O)Cc1ccc2ccccc2c1` (stereo not given in full) yielded a z-score of -0.305. With `COCCOC(=O)N1C(=O)[C@@]2(c3cc(C#CCC(C(=O)OC)C(=O)OC)ccc31)[C@H](C(=O)N1CCN(c3ncccn3)CC1)[C@H]1C(=O)O[C@H](c3ccccc3)[C@H](c3ccccc3)N1[C@@H]2c1ccccc1OCCO` the z-score was 0.391. With `CC(C)=CCCC(C)=CC(O)C1C=CC2C(=O)N(C)C(=O)C2N1Nc1ccccc1` (stereo not given) the z-score was 0.977.
